“And” between values parts separate entries of the source, which are not always exact repeats. Equal values may be shown once. The panel holds about 79,000 compounds, 15% with a hit somewhere; the sample as a whole holds those more often. Where a structure was tested more than once in an assay, its records may differ in their call. The source made the active and inactive calls. Rule as the data show it: active = growth inhibition above about 70%; inactive = the rest.
Key:
[1] = NCI Yeast Anticancer Drug Screen. Data for the rad50 strain (AID 155);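 also: 0% = growth of vehicle-only cultures of the same strain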; details: S. cerevisiae rad50 strain growth inhibition, stronger effect = higher value
In short: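 Yeast carrying a defined DNA repair defect were exposed to test compounds, and growth was compared with vehicle-treated controls to give percent inhibition.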

[2] = NCI Yeast Anticancer Drug Screen. Data for the mec2-1 strain (AID 157); details: S. cerevisiae mec2-1 strain, stronger effect = higher value
In short: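 Compounds were applied to mec2-1 yeast cells. Their growth was then compared with that of vehicle-treated cultures to give growth inhibition.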

[3] = NCI Yeast Anticancer Drug Screen. Data for the sgs1 mgt1 strain (AID 161);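 also: 0% = growth of cultures given vehicle only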; details: S. cerevisiae sgs1 mgt1 strain, stronger effect = higher value
In short: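 Growth of a repair-deficient yeast mutant was monitored after compound treatment and expressed as inhibition relative to vehicle-treated cultures.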

[4] = NCI Yeast Anticancer Drug Screen. Data for the cln2 rad14 strain (AID 165);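 also: 0% = growth equal to vehicle treated cultures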; details: S. cerevisiae cln2 rad14 strain, stronger effect = higher value
In short: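 Strain: cln2 rad14 yeast, altered in cell cycle control and DNA damage repair. Read-out: growth inhibition vs vehicle.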

[5] = NCI Yeast Anticancer Drug Screen. Data for the bub3 strain (AID 167); details: S. cerevisiae bub3 mutant strain, stronger effect = higher value
In short: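 Compounds were applied to a genetically altered yeast strain carrying a cell-cycle control defect. Growth inhibition was scored against vehicle-treated controls.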

[6] = NCI Yeast Anticancer Drug Screen. Data for the mlh1 rad18 strain (AID 175); details: S. cerevisiae mlh1 rad18 strain growth inhibition, stronger effect = higher value
In short: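 A repair-deficient yeast strain is exposed to test compound, and growth is scored relative to vehicle-treated controls.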

[7] = at 5.0 µM (retest, dose inferred, filed as 0.5)
[8] = at 50.0 µM (retest, dose inferred, filed as 5.0)

Structure (SMILES) | growth inhibition [1, 7] | growth inhibition [1, 8] | growth inhibition ([1]; at 50.0 µM) | growth inhibition [2, 7] | growth inhibition [2, 8] | growth inhibition ([2]; at 50.0 µM) | growth inhibition [3, 7] | growth inhibition [3, 8] | growth inhibition ([3]; at 50.0 µM) | growth inhibition [4, 7] | growth inhibition [4, 8] | growth inhibition ([4]; at 50.0 µM) | growth inhibition [5, 7] | growth inhibition [5, 8] | growth inhibition ([5]; at 50.0 µM) | growth inhibition [6, 7] | growth inhibition [6, 8] | growth inhibition ([6]; at 50.0 µM)
Nc1ccc2c(ccc3ccc4ccccc4c32)c1 | -6% (inactive) | 93% (active) | 96.7% (active) | -8% (inactive) | 98% (active) | 96.8% (active) | -8% (inactive) | 98% (active) | 97.8% (active) | -7% (inactive) | 96% (active) | 95.5% (active) | -6% (inactive) | 97% (active) | 96.7% (active) | 17% (inactive) | 97% (active) | 95.6% (active)
COc1ccc(N/N=C(\CCN(C)C)c2ccccc2)cc1 | 7% (inactive) | 51% (inactive) | 80.7% (active) | -2% (inactive) | 40% (inactive) | 3.7% (inactive) | 16% (inactive) | 61% (inactive) | 56.9% (inactive) | 6% (inactive) | 32% (inactive) | 57.9% (inactive) | -6% (inactive) | 78% (active) | 49.2% (inactive) | 12% (inactive) | 78% (active) | 94.8% (active)
CC(NC(=O)C(N)Cc1ccccc1)C(=O)NC1C(CO)OC(n2cnc3c(N)ncnc32)C1O (centres undefined) | 0% (inactive) | -1% (inactive) | 32.2% (inactive) | 2% (inactive) | 17% (inactive) | 76.9% (active) | -5% (inactive) | -20% (inactive) | 3.5% (inactive) | 0% (inactive) | -6% (inactive) | 97.7% (active) | -3% (inactive) | -4% (inactive) | 96.5% (active) | 12% (inactive) | 32% (inactive) | 69.5% (inactive)
CC1=NC(=Cc2ccc([N+](=O)[O-])cc2)C(=O)N1n1c(-c2ccccc2)nc2ccccc2c1=O | 3% (inactive) | 1% (inactive) | 48.9% (inactive) | -13% (inactive) | 0% (inactive) | 63.8% (inactive) | 5% (inactive) | 7% (inactive) | 45.3% (inactive) | 13% (inactive) | 11% (inactive) | 77% (active) | -15% (inactive) | -2% (inactive) | 68% (inactive) | 11% (inactive) | 1% (inactive) | 62.8% (inactive)
O=C(CNCc1ccccc1)Oc1c(Cl)c(Cl)c(Cl)c(Cl)c1Cl | 3% (inactive) | 32% (inactive) | 72.5% (active) | 22% (inactive) | 43% (inactive) | 62.5% (inactive) | -13% (inactive) | 55% (inactive) | 85.2% (active) | -5% (inactive) | 11% (inactive) | 51.4% (inactive) | -4% (inactive) | 31% (inactive) | 20% (inactive) | 29% (inactive) | 73% (active) | 64.7% (inactive)
COc1cc(O)ccc1C(=S)SC | 6% (inactive) | 78% (active) | 85% (active) | 1% (inactive) | 18% (inactive) | 29.6% (inactive) | 5% (inactive) | 66% (inactive) | 42.5% (inactive) | 0% (inactive) | 29% (inactive) | 9% (inactive) | -5% (inactive) | 33% (inactive) | -6.9% (inactive) | 12% (inactive) | 87% (active) | 30.9% (inactive)
CC12CCC3c4ccc(O)cc4CCC3C1CCC2S (centres undefined) | -4% (inactive) | 96% (active) | -7.35% (inactive) and 96.5% (active) | -31% (inactive) | 97% (active) | -1.65% (inactive) and 49.3% (inactive) | -19% (inactive) | 97% (active) | -2.95% (inactive) and 52.2% (inactive) | -3% (inactive) | 96% (active) | -5.3% (inactive) and 94.8% (active) | -9% (inactive) | 97% (active) | 0.75% (inactive) and 98.1% (active) | -26% (inactive) | 95% (active) | -2.3% (inactive) and 96.3% (active)
Clc1ccc(CN2CCCN(Cc3ccc(Cl)cc3)C2c2cc3ccccc3c3ccccc23)cc1 | 49% (inactive) | 99% (active) | 70% (active) | 19% (inactive) | 98% (active) | 68.5% (inactive) | 38% (inactive) | 98% (active) | 87.8% (active) | 22% (inactive) | 96% (active) | 33.1% (inactive) | 22% (inactive) | 98% (active) | 98.7% (active) | 45% (inactive) | 98% (active) | 89.2% (active)
